In PubChem BioAssay (NCI):
Compounds without any hit were thinned out: in the full panel of roughly 83,000, 20% have a hit.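 Method: cells in 96-well plates; compound added at one concentration; 48 h incubation; percent growth measured; values under 10 scored active.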 Activity calls are given as the source filed them.

Columns and labels:
Test in all cases: NCI-60 one-dose screen, 48 h (100 = growth as untreated, 0 = no growth, -100 = all killed)
NCI-H460 lung = settings: 10 µM
HOP-92 NSCLC = settings: 10 µM
MDA-MB-231 breast = settings: 10 µM
RXF 393 renal = settings: 10 µM
LOX IMVI melanoma = settings: 10 µM
UO-31 renal = settings: 10 µM
CCRF-CEM leukemia = settings: 10 µM
OVCAR-5 ovarian = settings: 10 µM
HS 578T breast = settings: 10 µM
T-47D breast = settings: 10 µM
MDA-MB-468 breast = settings: 10 µM unless noted
A549/ATCC NSCLC = settings: 10 µM
K-562 leukemia = settings: 10 µM
HT29 colon = settings: 10 µM
MOLT-4 leukemia = settings: 10 µM
SR leukemia = settings: 10 µM
NCI/ADR-RES ovarian = settings: 10 µM
EKVX NSCLC = settings: 10 µM
SW-620 colon = settings: 10 µM

Measured: growth

CC1=C(CCC=O)C2=C(C)C3(CC3)[C@@](C)(O)C(=O)C2=C1
active: NCI-H460 lung -42.6% | HOP-92 NSCLC -64.3% | MDA-MB-231 breast -99.2% | RXF 393 renal -95.3% | LOX IMVI melanoma -94.8% | UO-31 renal -99.7% | CCRF-CEM leukemia -15.3% | OVCAR-5 ovarian -95.8% | HS 578T breast -8.94% | T-47D breast -41.3% | MDA-MB-468 breast -86.5%

C#CCCCN(CCNc1ccnc2cc(Cl)ccc12)C(=O)CCC(=O)O[C@@H]1O[C@@H]2OC3(C)CC[C@H]4[C@H](C)CC[C@@H]([C@H]1C)[C@@]24OO3
inactive: HOP-92 NSCLC 27.3% | A549/ATCC NSCLC 40.8% | K-562 leukemia 13% | MDA-MB-231 breast 64.2% | RXF 393 renal 34.3% | UO-31 renal 14.3% | CCRF-CEM leukemia 24.4% | OVCAR-5 ovarian 45.1% | HS 578T breast 44.1% | NCI/ADR-RES ovarian 16.2%
active: HT29 colon 4.95% | LOX IMVI melanoma -40.9% | MOLT-4 leukemia -4.65% | SR leukemia -21.9% | MDA-MB-468 breast -3.36%

O=C(/C=C/c1ccccc1Cl)c1nc2ccccc2n1Cc1ccc(F)cc1
active: HOP-92 NSCLC -65.4% | A549/ATCC NSCLC -44.3% | K-562 leukemia -25.9% | RXF 393 renal -97.8% | EKVX NSCLC -91.6% | UO-31 renal -99.6% | CCRF-CEM leukemia -25.4% | MOLT-4 leukemia -16.2% | SR leukemia -27.9% | OVCAR-5 ovarian -66.3% | NCI/ADR-RES ovarian -56% | MDA-MB-468 breast -94.1%

Cc1c2oc3c(C)ccc(C(=O)N[C@@H]4C(=O)N[C@H](C(C)C)C(=O)N5CCC[C@H]5C(=O)N(C)CC(=O)N(C)[C@@H](C(C)C)C(=O)OC4C)c3nc-2c(C(=O)N[C@@H]2C(=O)N[C@H](C(C)C)C(=O)N3CC(=O)C[C@H]3C(=O)N(C)CC(=O)N(C)[C@@H](C(C)C)C(=O)OC2C)c(N)c1=O (stereo partly specified)
active: NCI-H460 lung 5.56% | HOP-92 NSCLC -17.7% | MDA-MB-231 breast 1.92% | RXF 393 renal -78.8% | HT29 colon 1.14% | LOX IMVI melanoma -0.489% | EKVX NSCLC -12.5% | UO-31 renal 3.68% | CCRF-CEM leukemia 2.91% | HS 578T breast 5.64% | NCI/ADR-RES ovarian 4.49% | T-47D breast -5% | MDA-MB-468 breast -37.7%

C=CC[Se]C(=O)c1ccc(C(=O)[Se]CC=C)s1
active: HOP-92 NSCLC -29.9% | K-562 leukemia -23.1% | MDA-MB-231 breast -36.4% | RXF 393 renal -93.6% | HT29 colon -7.14% | LOX IMVI melanoma -75.6% | UO-31 renal -98.1% | CCRF-CEM leukemia -12% | MOLT-4 leukemia -13.9% | SR leukemia -30% | HS 578T breast -22.1% | NCI/ADR-RES ovarian -23.1% | T-47D breast -40.4% | SW-620 colon -77.4% | MDA-MB-468 breast -60.6%

COCCOCCOCCOc1ccc(-n2cc(CCCN(CCNc3ccnc4cc(Cl)ccc34)C(=O)CCC(=O)O[C@@H]3O[C@@H]4OC5(C)CC[C@H]6[C@H](C)CC[C@@H]([C@H]3C)[C@@]46OO5)nn2)cc1
active: LOX IMVI melanoma 1.51% | MOLT-4 leukemia 7.21% | SR leukemia -5.07%
inactive: HOP-92 NSCLC 19.3% | K-562 leukemia 17.2% | MDA-MB-231 breast 73.5% | RXF 393 renal 33.6% | EKVX NSCLC 53.5% | UO-31 renal 16.4% | CCRF-CEM leukemia 26.4% | HS 578T breast 34.9% | NCI/ADR-RES ovarian 26.8%

C[C@H]1[C@H](OC(=O)CCC(=O)Nc2cnccn2)O[C@@H]2OC3(C)CC[C@H]4[C@H](C)CC[C@@H]1[C@@]24OO3
inactive: NCI-H460 lung 29.6% | HOP-92 NSCLC 51.8% | K-562 leukemia 14.9% | MDA-MB-231 breast 83.7% | RXF 393 renal 49% | UO-31 renal 11% | CCRF-CEM leukemia 35.4% | MOLT-4 leukemia 27.6% | OVCAR-5 ovarian 35.2% | HS 578T breast 29.2% | MDA-MB-468 breast 50.7%
active: LOX IMVI melanoma -72.9% | SR leukemia 4.95%

CC(C)N=C([Se])NC(=O)c1cccs1
inactive: HOP-92 NSCLC 88.3% | K-562 leukemia 71% | RXF 393 renal 21.6% | UO-31 renal 12.4% | CCRF-CEM leukemia 29.7% | MOLT-4 leukemia 15.4% | MDA-MB-468 breast 64.4%
active: NCI-H460 lung 0.572% | SR leukemia 2.39% | NCI/ADR-RES ovarian -27%

CCOC(=O)C1=C(Nc2ccccc2)C(=O)OC12C(=O)Nc1ccccc12 (stereo unspecified)
inactive: HOP-92 NSCLC 101% | A549/ATCC NSCLC 112% | K-562 leukemia 95.5% | MDA-MB-231 breast 104% | RXF 393 renal 119% | LOX IMVI melanoma 94.3% | UO-31 renal 73.2% | CCRF-CEM leukemia 93.9% | MOLT-4 leukemia 108% | SR leukemia 97.3% | HS 578T breast 106% | NCI/ADR-RES ovarian 107% | MDA-MB-468 breast 129%

COc1cc(OC)c(/C=C/C(=O)c2nc3ccccc3n2Cc2ccc(F)cc2)c(OC)c1
inactive: NCI-H460 lung 58.9% | HOP-92 NSCLC 50.2% | K-562 leukemia 81.9% | RXF 393 renal 33.7% | HT29 colon 90.2% | UO-31 renal 82.7% | CCRF-CEM leukemia 64.5% | MOLT-4 leukemia 44.7% | SR leukemia 74.3% | NCI/ADR-RES ovarian 78.2% | T-47D breast 61.8% | MDA-MB-468 breast 80.1%

COc1ccc(OC)c(/C=C/C(=O)c2nc3ccccc3n2Cc2ccc(F)cc2)c1
active: HOP-92 NSCLC -11% | K-562 leukemia 0.885% | RXF 393 renal -52.5% | EKVX NSCLC -62.1% | UO-31 renal -43.9% | CCRF-CEM leukemia -18.5% | MOLT-4 leukemia -6.12% | SR leukemia -8.46% | NCI/ADR-RES ovarian -41.5% | MDA-MB-468 breast -57.3%

COC(=O)C[C@](O)(CCCC(C)C)C(=O)O[C@H]1C(OC)=C[C@@]23CCCN2CCc2cc4c(cc2[C@@H]13)OCO4
inactive: EKVX NSCLC 14.2% | NCI/ADR-RES ovarian 14.1%
active: NCI-H460 lung -28.6% | A549/ATCC NSCLC -7.85% | K-562 leukemia 3.55% | MDA-MB-231 breast 7.43% | RXF 393 renal -8.52% | HT29 colon -22.7% | LOX IMVI melanoma -66.6% | UO-31 renal 6.22% | CCRF-CEM leukemia 0.557% | MOLT-4 leukemia 1.41% | SR leukemia -24.8% | OVCAR-5 ovarian 5.45% | HS 578T breast -4.94% | SW-620 colon -10.5% | MDA-MB-468 breast -27.4%

COc1cc(OC)c(S(=O)(=O)N(CCCl)CCCl)cc1C(=O)/C=C/c1ccc(C)cc1
active: RXF 393 renal -17.9% | LOX IMVI melanoma -24%
inactive: HOP-92 NSCLC 70.5% | K-562 leukemia 70.9% | MDA-MB-231 breast 35% | UO-31 renal 55.6% | CCRF-CEM leukemia 70.7% | MOLT-4 leukemia 82.4% | SR leukemia 53.6% | OVCAR-5 ovarian 91.7% | HS 578T breast 56.8% | SW-620 colon 82.8% | MDA-MB-468 breast 68.6%
